Active and inactive are the calls of the source. The rule behind the calls is not given here. Square brackets hold non-standard residues; d marks the D form. Peptide text beside a SMILES is read from it. Dolaproine = CO[C@@H]([C@@H]1CCCN1)[C@@H](C)C(=O)O; Dil = CC[C@H](C)[C@H](NC)[C@@H](CC(=O)O)OC; NMeV = CN[C@H](C(=O)O)C(C)C

The nature of the experiment: Identification of antibody-drug conjugate (ADC) payloads which are substrates of ATP-binding cassette drug efflux transporters: cell line panel data. To be noted: 99 cancer cell line panel, CellTiter-Glo viability, 48 h; active compounds read low. The source says:
Antibody-drug conjugates (ADCs) feature an antibody recognizing a specific protein joined to a potent toxic payload. Numerous antibody-drug conjugates have received FDA approval; however, clinical resistance arises. Resistance mechanisms include decreased expression or mutation of the antibody target, impaired payload release, or increased expression of ATP-binding cassette (ABC) efflux transporters associated with multidrug resistance. We therefore sought to characterize the activity of ADC payloads across a broad set of cancer cell lines. We performed a high-throughput screen with 27 common ADC payloads against a panel of 99 cell lines to assess sensitivity to various payloads. Duocarmycin DM and PNU-159682 were exquisitely toxic across the panel of cancer cell lines of varying origins. These findings highlight the potentially broad applicability of Duocarmycin DM and PNU-159682 as ADC payloads in future ADC development.
Compounds were sourced from Levena Biopharma (San Diego, CA), Selleck Chem (Houston, TX), ChemieTek (Indianapolis, IN), or Microsource Discovery Systems (Gaylordsville, CT). Cell line sources and culture conditions were as follows: CAL-27 (ATCC: CRL-2095) and Hs 766T (ATCC: HTB-134) were grown in DMEM media +10% FBS. RKO (ATCC: CRL-2577), A-427 (ATCC: […]), BT-20 (ATCC: HTB-19), Detroit562 (ATCC: CCL-138), HARA-B (Cytion: 300465), PA-1 (ATCC: CRL-1572), TCCSUP (ATCC: […]), UM-UC-3 (ATCC: CRL-1749), and WI-38 (ATCC: CCL-75) were grown in EMEM media +10% FBS. AGS (ATCC: CRL-1739) was grown in F12K media +10% FBS. JJN-3 (DSMZ: ACC 541) was grown in IMDM media +20% FBS. 769-P (ATCC: CRL-1933), 786-O (ATCC: CRL-1932), A-375 (ATCC: CRL-1619), A-431 (ATCC: CRL-1555), A-549 (ATCC: CCL-185), A2780 (Cytion: 300491), ACHN (ATCC: CRL-1611), BT-474 (ATCC: HTB-20), BT-549 (ATCC: HTB-122), CCRF-CEM (ATCC: CCL-119), Daudi (ATCC: CCL-213), HaCaT (Cytion: 300493), HCC38 (ATCC: CRL-2314), HCC827 (ATCC: CRL-2868), HCT15 (ATCC: CCL-225), HEL 92.1.7 (ATCC: TIB-180), Hs 352.Sk (ATCC: CRL-7250), Hs578T (ATCC: HTB-126), HT-1080 (ATCC: CCL-121), HuCC-T1 (Riken Bioresource Center: RCB1960), HuP-T3 (DSMZ: ACC 259), HuP-T4 (DSMZ: ACC 223), IM-9 (ATCC: CCL-159), JJ012 (Gift: Karina Galoian (University of Miami)), JM-1 (ATCC: CRL-10423), K-562 (ATCC: CCL-243), Kasumi-3 (ATCC: CRL-2725), KMS-12-BM (DSMZ: ACC 551), LOUCY (ATCC: CRL-2629), LoVo (ATCC: CCL-229), MCF-7 (ATCC: HTB-22), MDA-MB-231 (ATCC: HTB-26), MDA-MB-436 (ATCC: HTB-130), MDA-MB-468 (ATCC: HTB-132), MIA PaCa-2 (ATCC: CRL-1420), MM1.R (ATCC: CRL-2975), MM1.S (ATCC: CRL-2974), NALM-6 (ATCC: CRL-3273), NCI-H1299 (ATCC: CRL-5803), NCI-H1355 (ATCC: CRL-5865), NCI-H1395 (ATCC: CRL-5868), NCI-H1437 (ATCC: CRL-5872), NCI-H2122 (ATCC: CRL-5985), NCI-H2170 (ATCC: CRL-5928), NCI-H226 (ATCC: CRL-5826), NCI-H23 (ATCC: CRL-5800), NCI-H322M (NIH: NCI-60), NCI-H460 (ATCC: HTB-177), NCI-H522 (ATCC: CRL-5810), NCI-H929 (ATCC: CRL-3580), NIH 3T3 (ATCC: CRL-1658), OCI-M2 (DSMZ: ACC 619), OPM-2 (DSMZ: ACCC 50), OVCAR-3 (ATCC: HTB-161), OVCAR-4 (Gift: Phil Lorenzi MD Anderson), OVCAR-8 (Gift: Phil Lorenzi MD Anderson), Panc 10.05 (ATCC: CRL-2547), PANC-1 (ATCC: CRL-1469), Pfeiffer (ATCC: CRL-2632), PL45 (ATCC: CRL-2558), PSN1 (ATCC: CRL-3211), Raji (ATCC: CCL-86), RD (Gift: Mari Yohe NCI), RPMI-8226 (ATCC: CRM-CCL-155), RS4;11 (ATCC: CRL-1873), SK-BR-3 (ATCC: HTB-30), SK-MEL-28 (ATCC: HTB-72), SMS-CTR (Gift: Mari Yohe NCI), SNU-16 (ATCC: CRL-5974), SU-DHL-8 (ATCC: CRL-2961), SU.86.86 (ATCC: CRL-1837), SW1990 (ATCC: CRL-2172), SW403 (ATCC: CCL-230), SW480 (ATCC: CCL-228), SW579 (ATCC: HTB-107), T-47D (ATCC: HTB-133), T24 (ATCC: HTB-4), and U-937 (ATCC: CRL-1593.2) were grown in RPMI +10% FBS. U266B1 (ATCC: TIB-196) were grown in RPMI +15% FBS. ME-1 (ATCC: HB-119), MOLM-13 (DSMZ: ACC 554), AMO1 (DSMZ: ACC 538), MOLP-8 (DSMZ: ACC 569), MV4-11 (ATCC: CRL-9591), PL-21 (DSMZ: ACC 536), and L-363 (DSMZ: ACC 49) were grown in RPMI +20% FBS. […]
(In general: Cellular ATP, detected with luciferase, serves as a proxy for viable cell number.)
Consider `CN(C)CCOc1ccc2[nH]c(C(=O)N3C[C@@H](CCl)c4c3cc(O)c3ccccc43)cc2c1`, for which the viability AUC was 514 (active).
On to `CC[C@H](C)[C@@H]([C@@H](CC(=O)N1CCC[C@H]1[C@H](OC)[C@@H](C)C(=O)N[C@@H](Cc1ccccc1)C(=O)O)OC)N(C)C(=O)[C@@H](NC(=O)[C@@H](NC)C(C)C)C(C)C` (H-[NMeV]V[Dil][Dolaproine]F-OH), for which the viability AUC is 938 (active).
In the case of `COc1ccc(C2=CN3C(=O)c4cc(OC)c(OCCCOc5cc6c(cc5OC)C(=O)N5C=C(c7ccc(N)cc7)C[C@@H]5C=N6)cc4N=C[C@H]3C2)cc1`, the viability AUC is 762 (active).
Then `CC[C@H](C)[C@@H]([C@H](N)CC(=O)N1CCC[C@H]1[C@H](OC)[C@@H](C)C(=O)N[C@@H](Cc1ccccc1)c1nccs1)N(C)C(=O)[C@@H](NC(=O)[C@H](C(C)C)N(C)C)C(C)C`, with 769 (active); and `COC(=O)c1cc2c3c(cc(O)c2[nH]1)N(C(=O)c1cc2cc(OC)c(OC)c(OC)c2[nH]1)CC3CCl` (stereo unspecified), with 651 (active); and `CC[C@H](C)[C@@H]([C@H](N)CC(=O)N1CCC[C@H]1[C@H](OC)[C@@H](C)C(=O)N[C@@H](Cc1ccccc1)c1nccs1)N(C)C(=O)[C@@H](NC(=O)[C@@H](NC)C(C)C)C(C)C`, with 738 (active).
Turning to `CCN(C(C)=O)[C@H]1CO[C@@H](O[C@H]2[C@H](O[C@H]3C#C/C=C\C#C[C@]4(O)CC(=O)C(NC(=O)OC)=C3/C4=C\CSSSC)O[C@H](C)[C@@H](NO[C@H]3C[C@H](O)[C@H](SC(=O)c4c(C)c(I)c(O[C@@H]5O[C@@H](C)[C@H](O)[C@@H](OC)[C@H]5O)c(OC)c4OC)[C@@H](C)O3)[C@@H]2O)C[C@@H]1OC`, the viability AUC was 700 (active).
Then `COc1cccc2c1C(=O)c1c(O)c3c(c(O)c1C2=O)C[C@@](O)(C(=O)CO)C[C@@H]3O[C@H]1C[C@H]2[C@H](O[C@@H]3[C@@H](OC)OCCN32)[C@H](C)O1`, with 549 (active).
With `COc1cc2cc(c1Cl)N(C)C(=O)C[C@H](O)[C@]1(C)O[C@H]1[C@H](C)C1C[C@@](O)(NC(=O)O1)[C@H](OC)/C=C/C=C(\C)C2`, the viability AUC is 1010 (active).
As to `CCN[C@H]1CO[C@@H](O[C@H]2[C@H](O[C@H]3C#C/C=C\C#C[C@]4(O)CC(=O)C(NC(=O)OC)=C3/C4=C\CSSSC)O[C@H](C)[C@@H](NO[C@H]3C[C@H](O)[C@H](SC(=O)c4c(C)c(I)c(O[C@@H]5O[C@@H](C)[C@H](O)[C@@H](OC)[C@H]5O)c(OC)c4OC)[C@@H](C)O3)[C@@H]2O)C[C@@H]1OC`, the viability AUC is 635 (active).
Then `CC(C)(C)OC(=O)Nc1ccc2[nH]c(C(=O)N3C[C@@H](CCl)c4c3cc(O)c3ccccc43)cc2c1`, with 645 (active).

The record behind these values is PubChem BioAssay AID2202241 (National Center for Advancing Translational Sciences (NCATS), 2025).
